PubChem BioAssay (NCI)
About 79,000 compounds went through this panel and 15% of them were active in at least one assay; those are over-represented in the sample as a whole. A number with no mark means an inactive call. The source made the active and inactive calls. Cut-off read from the data, not from the text of the source: active = growth inhibition above about 70%; inactive = the rest.

Key:
[1] = NCI Yeast Anticancer Drug Screen. Data for the sgs1 strain (AID 173);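 note: 0% = growth of vehicle-only control cultures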; settings: S. cerevisiae sgs1 mutant, hits give high values
Method in brief: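 Treat defined-mutant yeast with compound; measure growth; calculate inhibition relative to vehicle-treated cells.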

[2] = NCI Yeast Anticancer Drug Screen. Data for the rad18 strain (AID 177); settings: S. cerevisiae rad18 mutant growth inhibition, hits give high values
Method in brief: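 A genetically defined yeast mutant impaired in DNA damage repair was treated with test compounds, then its growth was measured against cultures receiving vehicle alone.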

[3] = NCI Yeast Anticancer Drug Screen. Data for the rad52 strain (AID 147);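 note: 0% = growth of vehicle-treated control cultures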; settings: S. cerevisiae rad52 mutant growth inhibition, hits give high values
Method in brief: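 Screen used a yeast mutant impaired in DNA repair. After compound exposure, growth was measured. Values reflect inhibition compared with vehicle-treated cells.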

[4] = NCI Yeast Anticancer Drug Screen. Data for the mgt1 strain (AID 153); settings: S. cerevisiae mgt1 mutant growth inhibition, hits give high values
Method in brief: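 Genetically defined yeast (mgt1) treated with compound; inhibition of growth expressed against vehicle-treated controls.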

[5] = NCI Yeast Anticancer Drug Screen. Data for the rad50 strain (AID 155);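 note: 0% = growth of vehicle-only cultures of the same strain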; settings: S. cerevisiae rad50 strain growth inhibition, hits give high values
Method in brief: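 A DNA repair-deficient yeast mutant serves as the test organism; compound-induced growth inhibition is calculated against vehicle-treated cells.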

[6] = NCI Yeast Anticancer Drug Screen. Data for the mec2-1 strain (AID 157); settings: S. cerevisiae mec2-1 strain, hits give high values
Method in brief: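 Readout is yeast growth inhibition, normalised to vehicle-treated controls, in the mec2-1 strain exposed to compound.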

[7] = NCI Yeast Anticancer Drug Screen. Data for the rad14 strain (AID 159);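 note: 0% = growth of vehicle-treated control cultures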; settings: S. cerevisiae rad14 strain growth inhibition, hits give high values
Method in brief: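 Vehicle-treated cultures served as the baseline for growth inhibition of a DNA repair-mutant yeast strain exposed to each compound.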

[8] = NCI Yeast Anticancer Drug Screen. Data for the sgs1 mgt1 strain (AID 161);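 note: 0% = growth of cultures given vehicle only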; settings: S. cerevisiae sgs1 mgt1 strain, hits give high values
Method in brief: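 Compounds are added to genetically altered yeast, and growth is compared with cultures given vehicle alone to give percent inhibition.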

[9] = NCI Yeast Anticancer Drug Screen. Data for the CLN2oe strain (AID 163);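 note: 0% = growth of vehicle-only control cultures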; settings: S. cerevisiae CLN2oe strain, hits give high values
Method in brief: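 Values reflect how much compound exposure reduced yeast growth, referenced to vehicle-exposed cells. Assay organism is a strain with a defined genetic change affecting cell-cycle control.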

[10] = NCI Yeast Anticancer Drug Screen. Data for the cln2 rad14 strain (AID 165);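 note: 0% = growth equal to vehicle treated cultures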; settings: S. cerevisiae cln2 rad14 strain, hits give high values
Method in brief: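 Relative to vehicle controls, growth inhibition of compound-treated cln2 rad14 yeast was recorded.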

[11] = NCI Yeast Anticancer Drug Screen. Data for the bub3 strain (AID 167); settings: S. cerevisiae bub3 mutant strain, hits give high values
Method in brief: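 Inhibition values come from growth of compound-treated mutant yeast normalised to vehicle-treated controls.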

[12] = NCI Yeast Anticancer Drug Screen. Data for the wt2 strain (AID 169);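 note: 0% = growth of vehicle-treated yeast cultures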; settings: S. cerevisiae wt2 strain growth inhibition, hits give high values
Method in brief: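 Values express reduction in yeast growth under compound treatment, referenced to vehicle-treated cells.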

[13] = NCI Yeast Anticancer Drug Screen. Data for the mlh1 strain (AID 171);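 note: 0% = growth of vehicle-treated control cultures of the same strain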; settings: S. cerevisiae mlh1 strain growth inhibition, hits give high values
Method in brief: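 Steps: expose the defined-mutant yeast strain to compound; expose a parallel culture to vehicle; measure growth; express compound effect as inhibition relative to the vehicle culture.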

[14] = NCI Yeast Anticancer Drug Screen. Data for the mlh1 rad18 strain (AID 175); settings: S. cerevisiae mlh1 rad18 strain growth inhibition, hits give high values
Method in brief: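 Test agents were incubated with a yeast strain of defined genotype (DNA damage repair defect). Inhibition of growth was derived by comparison with vehicle-exposed cultures.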

[15] = at 5.0 µM (retest, dose inferred, filed as 0.5)
[16] = at 50.0 µM (retest, dose inferred, filed as 5.0)

Q: What does the source list for `Nc1n[n+]([O-])c2ccc(Cl)cc2[n+]1[O-]`?
A: growth inhibition ([1]; at 1.2 µM): 18%; growth inhibition ([1]; at 3.7 µM): 55%; growth inhibition ([1]; at 11.0 µM): 78% (active); growth inhibition ([1]; at 33.0 µM): 91% (active); growth inhibition ([1]; at 100.0 µM): 95% (active); growth inhibition ([2]; at 1.2 µM): 66%; growth inhibition ([2]; at 3.7 µM): 87% (active); growth inhibition ([2]; at 11.0 µM): 93% (active); growth inhibition ([2]; at 33.0 µM): 95% (active); growth inhibition ([2]; at 100.0 µM): 95% (active)

Q: Which results are given for `S=C1SCN(C2CCCCC2)CN1C1CCCCC1`?
A: growth inhibition ([3]; at 1.2 µM): -21%; growth inhibition ([3]; at 3.7 µM): -25%; growth inhibition ([3]; at 11.0 µM): -14%; growth inhibition ([3]; at 33.0 µM): -1%; growth inhibition ([3]; at 100.0 µM): 55%; growth inhibition ([4]; at 1.2 µM): -72%; growth inhibition ([4]; at 3.7 µM): -45%; growth inhibition ([4]; at 11.0 µM): -2%; growth inhibition ([4]; at 33.0 µM): -23%; growth inhibition ([4]; at 100.0 µM): 64%; growth inhibition ([5]; at 1.2 µM): -4%; growth inhibition ([5]; at 3.7 µM): -8%; growth inhibition [5, 15]: 44%; growth inhibition ([5]; at 11.0 µM): -1%; growth inhibition ([5]; at 33.0 µM): 13%; growth inhibition [5, 16]: 99% (active); growth inhibition ([5]; at 50.0 µM): 47.5%; growth inhibition ([5]; at 100.0 µM): 67%; growth inhibition ([6]; at 1.2 µM): -65%; growth inhibition ([6]; at 3.7 µM): -78%; growth inhibition [6, 15]: 56%; growth inhibition ([6]; at 11.0 µM): -64%; growth inhibition ([6]; at 33.0 µM): -28%; growth inhibition [6, 16]: 100% (active); growth inhibition ([6]; at 50.0 µM): 63.5%; growth inhibition ([6]; at 100.0 µM): 58%; growth inhibition ([7]; at 1.2 µM): -31%; growth inhibition ([7]; at 3.7 µM): -25%; growth inhibition ([7]; at 11.0 µM): -24%; growth inhibition ([7]; at 33.0 µM): 2%; growth inhibition ([7]; at 100.0 µM): 45%; growth inhibition [8, 15]: 0%; growth inhibition [8, 16]: 94% (active); growth inhibition ([8]; at 50.0 µM): 72.3% (active); growth inhibition ([9]; at 1.2 µM): -21%; growth inhibition ([9]; at 3.7 µM): -19%; growth inhibition ([9]; at 11.0 µM): -16%; growth inhibition ([9]; at 33.0 µM): -1%; growth inhibition ([9]; at 100.0 µM): 19%; growth inhibition [10, 15]: 10%; growth inhibition [10, 16]: 81% (active); growth inhibition ([10]; at 50.0 µM): 31.1%; growth inhibition ([11]; at 1.2 µM): -18%; growth inhibition ([11]; at 3.7 µM): -10%; growth inhibition [11, 15]: 20%; growth inhibition ([11]; at 11.0 µM): -23%; growth inhibition ([11]; at 33.0 µM): 22%; growth inhibition [11, 16]: 94% (active); growth inhibition ([11]; at 50.0 µM): 82.8% (active); growth inhibition ([11]; at 100.0 µM): 71% (active); growth inhibition ([12]; at 1.2 µM): -37%; growth inhibition ([12]; at 3.7 µM): -35%; growth inhibition ([12]; at 11.0 µM): -39%; growth inhibition ([12]; at 33.0 µM): -22%; growth inhibition ([12]; at 100.0 µM): 39%; growth inhibition ([13]; at 1.2 µM): -44%; growth inhibition ([13]; at 3.7 µM): -43%; growth inhibition ([13]; at 11.0 µM): -31%; growth inhibition ([13]; at 33.0 µM): -5%; growth inhibition ([13]; at 100.0 µM): 79% (active); growth inhibition ([1]; at 1.2 µM): -36%; growth inhibition ([1]; at 3.7 µM): -22%; growth inhibition ([1]; at 11.0 µM): -17%; growth inhibition ([1]; at 33.0 µM): 24%; growth inhibition ([1]; at 100.0 µM): 71% (active); growth inhibition [14, 15]: 34%; growth inhibition [14, 16]: 99% (active); growth inhibition ([14]; at 50.0 µM): 49.1%; growth inhibition ([2]; at 1.2 µM): -57%; growth inhibition ([2]; at 3.7 µM): -38%; growth inhibition ([2]; at 11.0 µM): -39%; growth inhibition ([2]; at 33.0 µM): -3%; growth inhibition ([2]; at 100.0 µM): 64%
